Results filed as inconclusive are left out. Values without a mark were called inactive. Activity calls are given as the source filed them. The call rests on the fitted dose curve; in most records, active means well fitted cell-killing curve with a large enough effect; inconclusive means small, poorly fitted or top-dose-only effect; inactive means flat fitted curve, though single readings scatter. Where a SMILES comes first, the peptide text is derived from it. [ ]: non-standard residue; d: D form. The star is where a group is joined. Sta = CC(C)C[C@H](N)[C@@H](O)CC(=O)O; Isovaleryl = CC(C)CC(=O)*
Assay: Quantitative highthroughput screen to assess conditional lethalithy of P12 Ichikawa cells grown in RPMI1640 with untreated serum (RPMI+s) (AID 1963881); further: nearly all actives have a fitted effect of over 35% in size
Conditions: ATP luminescence, 48 h; Potency: viability; series mostly up to 45.8 µM; viability: at the top concentration
Source text: Assay Provider: Jason Cantor Ph.D.
Department of Biochemistry
University of Wisconsin-Madison, Madison, WI, USA
Chemical screening studies have identified drug sensitivities across hundreds of cancer cell lines but most putative therapeutics fail to translate. Discovery and development of drug candidates in models that more accurately reflect nutrient levels in human blood is a major challenge. Here we performed high-throughput screens in conventional versus Human Plasma-Like Medium (HPLM) to identify compounds that were "missed" when screening using the artificial culture condition. Sets of conditional anticancer compounds spanned phases of clinical development and included non-oncology drugs were assessed. […] We also traced conditional phenotypes for several chemotherapeutics to availability of HPLM-specific metabolites and confirmed others for compounds whose reported targets are encoded by nonessential genes. Our findings establish generalizable strategies for exploiting conditional lethality in HPLM to reveal therapeutic candidates and mechanisms of action in cancer cells.
Described herein are the results of each viability screens against three cell lines: NOMO1 (an acute myeloid leukemia cell line); P12-Ichikawa (a T-cell acute lymphoblastic leukemia); and SEM (a B-cell ALL). Each assay was screened using 3 different cell culture media: homemade human plasma-Like medium with 10% dialyzed fetal bovine serum (HPLM+ds); RPMI1640 with 10% untreated FBS and 5mM glucose (RPMI+s); and RPMI1640 with 10% dialyzed fetal bovine serum and 5 mM glucose (RPMI+ds).
PROTOCOL TABLE (as described by Inglese J, Shamu CE and Guy RK. 2007)
SEQUENCE No. (e.g., 1, 2, 3, etc.); […] (e.g., Cells, Incubation, Reagent, etc.); VALUE and DESCRIPTION.
1; Cells; 5 uL; white, solid bottom 1536-well Greiner assay plate.
2; Compounds; 23 nL; Kalypsis pin tool (Wako USA) equipped with a 1536-well pin head to transfer to the assay plates.
3; Incubation; 48 hours; 37C incubation.
4; Reagent; 3 uL; CellTiter Glo (Promega).
5; Incubation; 5 min, room temperature
6; Detection; Luminescence, Viewlux PerkinElmer.
NOTES (numbers refer to Sequence numbers above)
1. Briefly, 5 ul of cell reagent was dispensed using a Multidrop Combi Dispenser. The NOMO1 and SEM cells were plated at 500 cells/well and the P12-Ichikawa line at 1000 cells/well.
2. After seeding the cells, 23 nL of MIPE 4.1 library compounds (in DMSO) were added to each plate using a Kalypsys 1536 Pintool dispenser. Bortezomib at final concentration of […] and DMSO were added to each plate as positive and negative controls respectively. For each screen, MIPE 4.1 compounds were added over an eleven-point concentration range […] in 3-fold dilutions.
3. Each plate was covered with a stainless steel gasketed lid to prevent evaporation and incubated for 48 hour at 37C, 95% relative humidity, and 5% CO2.
4-5. Three microliter CellTilter-GloTM luminescent substrate mix (Promega) reagent was added to the assay plate and incubated at room temperature for 5 min.
6. The luminescence signal was measured using a ViewLux (PerkinElmer) multiplate reader with a 2 second exposure time per plate. Data for each compound were normalized as percent viability such that measurements for DMSO and the empty well controls in each plate were defined as 100% and 0%, respectively.
Potency means the concentration at half of the fitted maximal effect.

SMILES	Potency	viability [%]
O=C(Nc1cc(C(F)(F)F)cc(C(F)(F)F)c1)c1cc(Cl)ccc1O	2960 nM (active)	–
CNC(=O)c1ccc(C)c(-n2c(C)cc(OCc3ccc(F)cc3F)c(Br)c2=O)c1	–	84.9
NC(=O)Nc1cc(-c2ccc(CN3CCOCC3)cc2)sc1C(N)=O	118 nM (active)	–
Cn1cc(C=C2C(=O)Nc3cccnc32)c2ccccc21	23500 nM (active)	–
O=C1NC(=O)[C@@H](c2cn3c4c(cccc24)CCC3)[C@H]1c1c[nH]c2ccccc12	1320 nM (active)	–
Cc1cnc(-c2cc(N3CCN(C(=O)CCS(C)(=O)=O)CC3)ncc2Cl)c(C)c1	–	95.5
C[C@]12CC[C@@H]3c4ccc(O)cc4CC[C@H]3[C@H]1C[C@@H](O)[C@H]2O	–	94.8
O=c1n(CCCN2CCN(c3cccc(Cl)c3)CC2)nc2ccccn12	–	94
OC(Cn1cncn1)(Cn1cncn1)c1ccc(F)cc1F	–	101
C[C@@H](N)C1CCC(C(=O)Nc2ccncc2)CC1 (stereo not given in full)	–	93.7
CNCCCC12CCC(c3ccccc31)c1ccccc12	18700 nM (active)	–
CCN(CC)CC#CCOC(=O)C(O)(c1ccccc1)C1CCCCC1 (stereo not given)	–	85.9
CCC(=O)NC[C@H](Cc1ccc(OCCc2nc(-c3ccccc3)oc2C)cc1)NC(C)=CC(=O)c1ccc(C(F)(F)F)cc1	16600 nM (active)	–
CCOC(=O)C1=C(N)Oc2ccc(Br)cc2C1C(C#N)C(=O)OCC (stereo not given)	–	97.9
O=C1NC(=O)C(=Cc2cccc(C(F)(F)F)c2)S1	–	93.8
CC1(C)[C@H](O[C@H]2O[C@H](C(=O)O)[C@@H](O)[C@H](O)[C@H]2O[C@@H]2O[C@H](C(=O)O)[C@@H](O)[C@H](O)[C@H]2O)CC[C@@]2(C)[C@H]1CC[C@]1(C)[C@H]2C(=O)C=C2[C@H]3C[C@@](C)(C(=O)O)CC[C@]3(C)CC[C@]21C	–	95.1
CC(O)C1C(=O)N2C(C(=O)O)=C(SC3CNC(C(=O)N(C)C)C3)C(C)C12 (stereo not given)	–	97.7
CCN(CC)CCn1c(=O)c(Cc2ccc(OC)cc2)nc2ccccc21	–	102
OCCNC1CCCc2c1[nH]c1ccc(-c3ccccc3)cc21 (stereo not given)	18700 nM (active)	–
CC(c1cc2ccccc2s1)N(O)C(N)=O (stereo not given)	–	94.9

SMILES	Potency	viability [%]
CC(C)(C(=O)NCC(F)(F)C(F)(F)F)C(=O)N[C@@H]1C(=O)Nc2ccccc2-c2ccccc21	2960 nM (active)	–
COCCOc1nc(-c2ccc(Cl)c(Cl)c2)n(-c2ccc(NC(=O)CCl)cc2)n1	–	90.2
CC(=O)NC[C@H]1CN(c2ccc(N3CCOCC3)c(F)c2)C(=O)O1	–	98.8
C[N+]1(C)[C@@H]2C[C@@H](OC(=O)C(O)(c3cccs3)c3cccs3)C[C@H]1[C@@H]1O[C@@H]12	–	105
Nc1ccn([C@@H]2O[C@H](CO)[C@@H](O)[C@H]2O)c(=O)n1	–	0.483
CC(C=CC1=C(C)CCCC1(C)C)=CC=CC(C)=CC(=O)O	–	95.9
Cc1nc(C(=O)NCC(=O)O)c(O)c2ccc(Oc3ccccc3)cc12	–	93.7
CC(COc1ccccc1)N(CCCl)Cc1ccccc1 (stereo not given)	2640 nM (active)	–
Nc1nnc(-c2cccc(Cl)c2Cl)c(N)n1	–	90.8
O=C(NC1CCOCC1)c1ccc(-c2cc(-c3cn[nH]c3-c3ccccn3)ccn2)cc1	–	108
CC(C)CC(=O)N[C@H](C(=O)N[C@H](C(=O)N[C@@H](CC(C)C)[C@@H](O)CC(=O)N[C@@H](C)C(=O)N[C@@H](CC(C)C)[C@@H](O)CC(=O)O)C(C)C)C(C)C (Isovaleryl-VV[Sta]A[Sta]-OH)	–	96.7
CCn1c(-c2nonc2N)nc2cncc(CNC3CCNCC3)c21	23500 nM (active)	–
Cc1ncc([N+](=O)[O-])n1CC(C)O (stereo not given)	–	98
OCCN1C[C@H](O)[C@@H](O)[C@H](O)[C@@H]1CO	2640 nM (active)	–
Cc1cc(-c2ncc(CC(=O)Nc3ccc(-c4cnccn4)cn3)cc2C)ccn1	–	78.4
CC1=C(C(=O)Nc2cc3cn[nH]c3cc2F)C(c2ccc(C(F)(F)F)cc2)CC(=O)N1 (stereo not given)	10500 nM (active)	–
CCOc1cc(C(C)(C)C)ccc1C1=N[C@@](C)(c2ccc(Cl)cc2)[C@@](C)(c2ccc(Cl)cc2)N1C(=O)N1CCN(CC(=O)N2CCOCC2)CC1	–	97.9
CCCCNc1cc(C(=O)O)cc(S(N)(=O)=O)c1Oc1ccccc1	–	108
OC[C@H]1OC(O)C[C@@H](O)[C@H]1O (stereo not given in full)	–	89.1
CN(C)c1ccc(C(=C2C=CC(=[N+](C)C)C=C2)c2ccc(N(C)C)cc2)cc1	118 nM (active)	–
